Inconclusive results are not listed. Calls of active or inactive are those of the source. Unless noted, calls follow the shape of the full dose curve.
Legend:
[1] = qHTS assay to identify small molecule agonists of the peroxisome proliferator-activated receptor delta (PPARd) signaling pathway - cell viability counter screen (AID 743211; active = well fitted curve in the direction sought with a large enough effect in the repeat runs; an effect the other way counts as inactive or inconclusive; also: nearly all actives have a fitted effect of over 55% in size)
Procedure, shortened: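 Viability was measured as CellTiter-Glo luminescence (30 min, room temperature) in the same wells as the beta-lactamase readout. GeneBLAzer PPARd UAS-bla HEK293H cells received compound after 5 h plating and were incubated 17 h at 37 C.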

[2] = biological target: Peroxisome proliferator-activated receptor delta (Homo sapiens) (UniProt Q03181); assay: qHTS assay to identify small molecule agonists of the peroxisome proliferator-activated receptor delta (PPARd) signaling pathway (AID 743212)
Sequence of Peroxisome proliferator-activated receptor delta (Homo sapiens) (Q03181 whole entry, looked up): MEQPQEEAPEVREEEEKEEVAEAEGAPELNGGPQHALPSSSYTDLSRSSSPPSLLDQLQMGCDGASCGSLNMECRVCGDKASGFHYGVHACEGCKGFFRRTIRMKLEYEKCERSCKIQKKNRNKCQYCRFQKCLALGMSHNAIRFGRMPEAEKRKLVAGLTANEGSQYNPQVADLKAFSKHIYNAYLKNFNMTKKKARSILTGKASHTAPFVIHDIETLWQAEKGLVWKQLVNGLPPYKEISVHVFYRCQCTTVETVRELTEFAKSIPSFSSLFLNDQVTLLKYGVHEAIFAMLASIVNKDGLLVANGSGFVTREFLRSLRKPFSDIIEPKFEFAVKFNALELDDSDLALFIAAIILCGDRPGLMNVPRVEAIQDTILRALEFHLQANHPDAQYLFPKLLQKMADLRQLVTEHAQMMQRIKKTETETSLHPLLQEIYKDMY
Procedure, shortened: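 GeneBLAzer UAS-bla HEK293H cells carrying a PPARδ construct were exposed to compounds at 37 °C. Beta-lactamase activity was read by FRET fluorescence after 2 h at room temperature with LiveBLAzer B/G substrate.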

[3] = biological target: Peroxisome proliferator-activated receptor delta (Homo sapiens) (UniProt Q03181); assay: qHTS assay to identify small molecule antagonists of the peroxisome proliferator-activated receptor delta (PPARd) signaling pathway (AID 743215; active = well fitted inhibition curve with a large enough effect in the signal ratio in the repeat runs, not every such curve was filed as active; the % refers to the signal ratio;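 also: cells stimulated with agonist L165041 at 300 nM final during compound exposure; series mostly up to about 62 µM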)
Procedure, shortened: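 Read-out is beta-lactamase FRET fluorescence, measured 2 h after substrate addition at room temperature. Beforehand, UAS-bla HEK293H cells carrying the PPARd reporter were exposed to compounds with L165041 at 300 nM final for 17 h at 37 C.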

[4] = biological target: Bile acid receptor (Homo sapiens) (UniProt Q96RI1); assay: qHTS assay to identify small molecule antagonists of the farnesoid-X-receptor (FXR) signaling pathway (AID 743217; active = well fitted inhibition curve with a large enough effect in the signal ratio in the repeat runs, not every such curve was filed as active; the % refers to the signal ratio)
Sequence of Bile acid receptor (Homo sapiens) (Q96RI1 whole entry, looked up): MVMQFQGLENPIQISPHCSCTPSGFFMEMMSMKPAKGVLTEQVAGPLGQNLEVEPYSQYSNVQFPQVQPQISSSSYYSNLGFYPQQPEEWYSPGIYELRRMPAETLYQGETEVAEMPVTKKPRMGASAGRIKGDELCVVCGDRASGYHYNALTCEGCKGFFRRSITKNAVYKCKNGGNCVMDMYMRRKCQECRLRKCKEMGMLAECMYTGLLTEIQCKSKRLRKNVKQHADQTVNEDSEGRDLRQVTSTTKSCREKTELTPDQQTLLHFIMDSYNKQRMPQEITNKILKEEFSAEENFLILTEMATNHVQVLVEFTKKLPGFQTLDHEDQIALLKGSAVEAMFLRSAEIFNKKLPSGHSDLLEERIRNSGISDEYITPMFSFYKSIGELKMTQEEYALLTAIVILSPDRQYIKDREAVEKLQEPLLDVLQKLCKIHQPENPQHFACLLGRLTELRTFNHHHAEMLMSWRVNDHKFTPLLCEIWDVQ
Procedure, shortened: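 HEK 293T FXR-UAS-bla, 5000 cells/well; compound + CDCA 50 uM final; 16 h, 37 °C; B/G FRET substrate 2 h RT; fluorescence.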

[5] = qHTS assay to identify small molecule agonists of the farnesoid-X-receptor (FXR) signaling pathway - cell viability counter screen (AID 743218; active = well fitted curve in the direction sought with a large enough effect in the repeat runs; an effect the other way counts as inactive or inconclusive; also: nearly all actives have a fitted effect of over 45% in size)
Procedure, shortened: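 HEK 293T FXR-bla cells; 5 h pre-incubation, 16 h compound exposure at 37 C; LiveBLAzer substrate 2 h RT, then CellTiter-Glo 30 min RT, luminescence.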

[6] = biological target: Bile acid receptor (Homo sapiens) (UniProt Q96RI1); assay: qHTS assay to identify small molecule agonists of the farnesoid-X-receptor (FXR) signaling pathway (AID 743220; active = well fitted activation curve with a large enough effect in the signal ratio in the repeat runs, not every such curve was filed as active; the % refers to the signal ratio)
Procedure, shortened: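 Beta-lactamase reporter under UAS control in GeneBLAzer FXR HEK 293T cells (5000/well) measured with LiveBLAzer FRET substrate after 2 h at room temperature. Compound exposure lasted 16 h at 37C.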

[7] = qHTS assay to identify small molecule antagonists of the farnesoid-X-receptor (FXR) signaling pathway - cell viability counter screen (AID 743221; active = well fitted cell-killing curve with a large enough effect in the repeat runs, not every such curve was filed as active; also: nearly all actives have a fitted effect of over 50% in size)
Procedure, shortened: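 Cytotoxicity counter screen run in the FXR-bla reporter wells: HEK 293T cells exposed to compound with 50 uM (final) chenodeoxycholic acid for 16 h, 37 C, then viability measured by CellTiter-Glo luminescence after 30 min, room temperature.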

[8] = biological target: Vitamin D3 receptor (Homo sapiens) (UniProt P11473); assay: qHTS assay to identify small molecule agonists of the vitamin D receptor (VDR) signaling pathway (AID 743222)
Sequence of Vitamin D3 receptor (Homo sapiens) (P11473 whole entry, looked up): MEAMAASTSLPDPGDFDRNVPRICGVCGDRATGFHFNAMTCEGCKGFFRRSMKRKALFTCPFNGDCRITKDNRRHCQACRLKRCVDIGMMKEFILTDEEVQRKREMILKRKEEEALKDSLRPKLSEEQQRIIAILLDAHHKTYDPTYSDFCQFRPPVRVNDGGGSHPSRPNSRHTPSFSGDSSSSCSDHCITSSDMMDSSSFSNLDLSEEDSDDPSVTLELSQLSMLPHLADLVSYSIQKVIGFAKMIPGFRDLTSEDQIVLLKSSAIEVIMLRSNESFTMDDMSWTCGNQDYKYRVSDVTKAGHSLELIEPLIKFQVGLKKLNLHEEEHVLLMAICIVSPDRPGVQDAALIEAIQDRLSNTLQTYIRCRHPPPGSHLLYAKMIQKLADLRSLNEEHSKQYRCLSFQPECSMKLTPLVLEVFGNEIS
Procedure, shortened: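 VDR-bla cells, 2,000/well; 4 h preincubation 37C; cpd (DMSO) 16 h; LiveBLAzer B/G substrate 2 h RT; fluorescence intensity read.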

[9] = biological target: Vitamin D3 receptor (Homo sapiens) (UniProt P11473); assay: qHTS assay to identify small molecule antagonists of the vitamin D receptor (VDR) signaling pathway (AID 743223; active = well fitted inhibition curve with a large enough effect in the signal ratio in the repeat runs, not every such curve was filed as active; the % refers to the signal ratio)
Procedure, shortened: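 Antagonist mode: compound added to VDR-bla cells alongside agonist 1alpha,25-dihydroxyvitamin D3 (3 nM final), incubation 16 h at 37C. Read-out is LiveBLAzer FRET fluorescence, 2 h at room temperature.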

[10] = qHTS assay to identify small molecule agonists of the vitamin D receptor (VDR) signaling pathway - cell viability counter screen (AID 743224; active = well fitted curve in the direction sought with a large enough effect in the repeat runs; an effect the other way counts as inactive or inconclusive; also: series mostly up to about 63 µM; nearly all actives have a fitted effect of over 50% in size)
Procedure, shortened: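 Luminescence from CellTiter-Glo, read after 30 min at room temperature, reports viability of VDR-bla cells treated with compounds for 16 h at 37C in the wells used for the beta-lactamase FRET read.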

[11] = qHTS assay to identify small molecule antagonists of the vitamin D receptor (VDR) signaling pathway - cell viability counter screen (AID 743225; active = well fitted curve in the direction sought with a large enough effect in the repeat runs; an effect the other way counts as inactive or inconclusive; also: nearly all actives have a fitted effect of over 50% in size)
Procedure, shortened: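 Cytotoxicity counter screen read by CellTiter-Glo luminescence (30 min, room temperature) in the same wells as the VDR-bla antagonist readout. HEK 293T VDR-UAS-bla cells had 16 h at 37C with compound and 3 nM (final) 1-alpha,25-dihydroxyvitamin D3, then 2 h with FRET substrate.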

[12] = qHTS assay to identify small molecule agonists of the NFkB signaling pathway - cell viability counter screen (AID 1159515); also: series mostly up to about 61 µM; nearly all actives have a fitted effect of over 55% in size
Procedure, shortened: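 Luminescence from CellTiter-Glo (30 min, room temperature) gives viability, measured in the same wells as the beta-lactamase reporter read. Cells were NFkB-bla ME-180, 2,000 per well, treated 5 hr with compounds.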

[13] = qHTS assay to identify small molecule agonists of the endoplasmic reticulum stress response signaling pathway (AID 1159516; active = well fitted activation curve with a large enough effect in the signal ratio in the repeat runs, not every such curve was filed as active; the % refers to the signal ratio)
Procedure, shortened: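 Read-out is beta-lactamase cleavage of a FRET substrate (405 nm excitation; 460 and 530 nm emissions) in ESRE-bla HeLa cells after a 5 hr compound exposure at 37 C. Substrate incubation ran 2 hr at room temperature.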

[14] = qHTS assay to identify small molecule agonists of the endoplasmic reticulum stress response signaling pathway - cell viability counter screen (AID 1159517);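 also: HeLa cells carrying an ER stress response element beta-lactamase reporter; series mostly up to about 61 µM; nearly all actives have a fitted effect of over 50% in size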
Procedure, shortened: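 ESRE-bla HeLa cells, 1,500 per well, seeded overnight then treated with compounds for 5 hr at 37 C. After the beta-lactamase read, viability in the same wells is measured by CellTiter-Glo luminescence after 30 min at room temperature.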

[15] = qHTS assay to identify small molecule antagonists of the retinoid-related orphan receptor gamma (ROR-gamma) signaling pathway - cell viability counter screen (AID 1159520; active = well fitted curve in the direction sought with a large enough effect in the repeat runs; an effect the other way counts as inactive or inconclusive; also: nearly all actives have a fitted effect of over 50% in size)
Procedure, shortened: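 Tet-on ROR gamma CHO cells were given compounds for 2 hr, then doxycycline hyclate at 1 uM final, and incubated 16 hr at 37 C. Viability was measured as ATP content by CellTiter-Glo luminescence.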

[16] = biological target: Nuclear receptor ROR-gamma (Homo sapiens) (UniProt P51449); assay: qHTS assay to identify small molecule antagonists of the retinoid-related orphan receptor gamma (ROR-gamma) signaling pathway (AID 1159521; active = well fitted curve in the direction sought with a large enough effect in the repeat runs; an effect the other way counts as inactive or inconclusive)
Procedure, shortened: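 Antagonist read-out: drop in luminescence (ONE-Glo) from an RORE-LUC reporter in CHO cells with doxycycline-inducible ROR-gamma; 2 hr compound pretreatment, 1 uM doxycycline, 16 hr incubation at 37 C.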

[17] = qHTS assay to identify small molecule agonists of the AP-1 signaling pathway - cell viability counter screen (AID 1159525); also: nearly all actives have a fitted effect of over 55% in size
Procedure, shortened: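 AP-1-bla ME-180 cells in Opti-MEM with 0.5% dialyzed FBS, compound exposure 5 h at 37 C in 15-point titration. Viability read in the same wells as ATP content by CellTiter-Glo luminescence, normalised to tetra-n-octylammonium bromide and DMSO controls.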

[18] = qHTS assay to identify small molecule agonists of the AP-1 signaling pathway (AID 1159526)
[19] = biological target: Retinoic acid receptor RXR-alpha (Homo sapiens) (UniProt P19793); assay: qHTS assay to identify small molecule agonists of the RXR signaling pathway (AID 1159527); also: nearly all actives have a fitted effect of over 35% in size
Sequence of Retinoic acid receptor RXR-alpha (Homo sapiens) (P19793 whole entry, looked up): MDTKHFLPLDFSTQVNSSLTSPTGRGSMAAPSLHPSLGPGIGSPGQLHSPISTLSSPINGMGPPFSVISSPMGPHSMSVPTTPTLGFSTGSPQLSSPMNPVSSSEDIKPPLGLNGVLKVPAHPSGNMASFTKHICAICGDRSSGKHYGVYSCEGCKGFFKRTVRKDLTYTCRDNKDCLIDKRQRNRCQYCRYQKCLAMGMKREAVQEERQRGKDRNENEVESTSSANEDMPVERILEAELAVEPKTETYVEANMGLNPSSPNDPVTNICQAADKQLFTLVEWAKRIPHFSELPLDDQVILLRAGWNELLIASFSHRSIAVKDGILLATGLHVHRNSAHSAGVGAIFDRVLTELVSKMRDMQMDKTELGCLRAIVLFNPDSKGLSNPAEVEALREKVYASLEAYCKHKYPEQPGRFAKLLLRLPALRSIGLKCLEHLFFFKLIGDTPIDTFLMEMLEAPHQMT
Procedure, shortened: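 Agonist-mode beta-lactamase reporter assay: HEK 293T RXR-alpha-UAS-bla cells treated 16 hr at 37 C with compounds, 9-cis retinoic acid as positive control. LiveBLAzer FRET substrate, 405 nm excitation, 460/530 nm emission.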

[20] = qHTS assay to identify small molecule antagonists of the peroxisome proliferator-activated receptor delta (PPARd) signaling pathway - cell viability counter screen (AID 743213; active = well fitted curve in the direction sought with a large enough effect in the repeat runs; an effect the other way counts as inactive or inconclusive; also: nearly all actives have a fitted effect of over 50% in size)
Procedure, shortened: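 PPARd-bla HEK293H cells (3000/well) got compound plus 300 nM L165041 agonist for 17 h at 37 C. Viability in the same wells came from CellTiter-Glo luminescence after 30 min at room temperature.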

Measured: Potency

CCc1cccc(O)c1
inactive: [1] | [2] | [3] | [4] | [5] | [6] | [7] | [8] | [9] | [10] | [11] | [12] | [13] | [14] | [15] | [16] | [17] | [18] | [19]

O=C1OC(=O)c2c(Cl)c(Cl)c(Cl)c(Cl)c21
inactive: [1] | [2] | [20] | [3] | [4] | [5] | [6] | [7] | [10] | [11] | [12] | [13] | [14] | [15] | [16] | [17] | [18] | [19]

CC(O)CNCC(C)O (stereo not given)
inactive: [1] | [2] | [20] | [3] | [5] | [7] | [8] | [9] | [10] | [11] | [12] | [13] | [14] | [15] | [16] | [17] | [18] | [19]

CC(=O)CC(=O)N(C)C
inactive: [1] | [2] | [3] | [4] | [5] | [6] | [7] | [8] | [9] | [10] | [11] | [12] | [13] | [14] | [15] | [16] | [17] | [18] | [19]

Cc1ccc(C(C)C)cc1
inactive: [1] | [2] | [3] | [4] | [5] | [6] | [7] | [8] | [9] | [10] | [11] | [12] | [13] | [14] | [15] | [16] | [17] | [18] | [19]

CC(=O)C(C)C
inactive: [1] | [2] | [20] | [3] | [5] | [7] | [8] | [9] | [10] | [11] | [12] | [13] | [14] | [15] | [16] | [17] | [18] | [19]

CCCCC(CC)COC(=O)c1ccc(C(=O)OCC(CC)CCCC)cc1 (stereo not given)
inactive: [1] | [2] | [20] | [3] | [4] | [5] | [6] | [7] | [10] | [11] | [12] | [13] | [14] | [15] | [16] | [17] | [18] | [19]

CCCCCCC(=O)O
inactive: [1] | [2] | [3] | [4] | [5] | [6] | [7] | [8] | [9] | [10] | [11] | [12] | [13] | [14] | [15] | [16] | [17] | [18] | [19]

N[C@@H](Cc1cc(I)c(Oc2ccc(O)c(I)c2)c(I)c1)C(=O)O
inactive: [1] | [2] | [20] | [3] | [5] | [7] | [8] | [9] | [10] | [11] | [12] | [13] | [14] | [15] | [16] | [17] | [18] | [19]

O=C(O)C1=NN(c2ccc(S(=O)(=O)O)cc2)C(=O)C1
inactive: [1] | [2] | [20] | [3] | [5] | [7] | [10] | [11] | [12] | [13] | [14] | [15] | [16] | [17] | [18] | [19]

CN=C(NC#N)NCCSCc1nc[nH]c1C
inactive: [1] | [2] | [3] | [4] | [5] | [6] | [7] | [8] | [9] | [10] | [11] | [12] | [13] | [14] | [15] | [16] | [17] | [18] | [19]

OCc1ccc(Cl)cc1Cl
inactive: [1] | [2] | [3] | [4] | [5] | [7] | [8] | [9] | [10] | [11] | [12] | [13] | [14] | [15] | [16] | [17] | [18] | [19]

CC(C)=CCC/C(C)=C/C=O
inactive: [1] | [2] | [20] | [3] | [5] | [7] | [8] | [9] | [10] | [11] | [12] | [13] | [14] | [15] | [16] | [17] | [18] | [19]

Cc1nnc(NS(=O)(=O)c2ccc(N)cc2)s1
inactive: [1] | [2] | [20] | [3] | [5] | [7] | [8] | [10] | [11] | [12] | [13] | [14] | [15] | [16] | [17] | [18] | [19]

C=CC(C)(C)C
inactive: [1] | [2] | [20] | [3] | [5] | [7] | [8] | [9] | [10] | [11] | [12] | [13] | [14] | [15] | [16] | [17] | [18] | [19]

CC(=O)OC[C@H]1O[C@@](COC(C)=O)(O[C@H]2O[C@H](COC(C)=O)[C@@H](OC(C)=O)[C@H](OC(C)=O)[C@H]2OC(C)=O)[C@@H](OC(C)=O)[C@@H]1OC(C)=O
inactive: [1] | [2] | [20] | [3] | [5] | [7] | [8] | [9] | [10] | [11] | [12] | [13] | [14] | [15] | [16] | [17] | [18] | [19]

— PubChem BioAssay (Tox21)
